According to the supplement of paper PMC10515830:
Structures can show the parent of a compound that is named as a salt.

What follows are compounds tested on Danio rerio larvae (5 dpf) (assay: difference in excitability vs DMSO (percentage points); higher = more excitable than DMSO). Conditions: 10 µM; exposure time 6 h.
Procedure, shortened: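 Wild-type zebrafish larvae at 5 dpf were kept in 96-well plates and exposed for 6 h to 100 µL egg water holding library compound at a final concentration of 10 µM. From 3 h into exposure, the plates were held at 28.5 ℃ and photographed every 6 s through a 3-h programme of moving lines and 100 ms, 400Hz tones. Each behaviour was scored by Z-LaP Tracker, a DeepLabCut model, and averaged over 48 larvae per compound. Every value gives the compound mean minus the vehicle control mean, in percentage points.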

Row | SMILES | difference in excitability
1 | COc1ccccc1OCCNCC(O)COc1cccc2[nH]c3ccccc3c12 (stereo not drawn) [Carvedilol] | 21.2
2 | CC(=O)OCC(=O)[C@@]1(O)CC[C@H]2[C@@H]3CCC4=CC(=O)CC[C@]4(C)[C@@]3(F)[C@@H](O)C[C@@]21C [Fludrocortisone Acetate] | -4.21
3 | CC(=O)S[C@@H]1CC2=CC(=O)CC[C@]2(C)[C@H]2CC[C@@]3(C)[C@@H](CC[C@@]34CCC(=O)O4)[C@H]12 [Spironolactone] | 2.95
4 | COc1cc2c(cc1OC)CC(=O)N(CCCN(C)C[C@H]1Cc3cc(OC)c(OC)cc31)CC2 [Ivabradine (hydrochloride)] | 8.58
5 | Cc1ccc(Nc2nccc(N(C)c3ccc4c(C)n(C)nc4c3)n2)cc1S(N)(=O)=O [Pazopanib] | 3.47
6 | COC(=O)c1ccc2c(c1)NC(=O)/C2=C(\Nc1ccc(N(C)C(=O)CN2CCN(C)CC2)cc1)c1ccccc1 | 16.7
7 | C[C@@H](O)[C@@H]1NC(=O)[C@H](CCCCN)NC(=O)[C@@H](Cc2c[nH]c3ccccc23)NC(=O)[C@H](Cc2ccccc2)NC(=O)[C@@H](NC(=O)[C@H](N)Cc2ccccc2)CSSC[C@@H](C(=O)N[C@H](CO)[C@@H](C)O)NC1=O [Octreotide (acetate)] | 11.3
8 | CN1C(=O)CC(C)(c2ccccc2)C1=O (stereo not drawn) [Methsuximide] | -3.21
9 | CNC(=C[N+](=O)[O-])NCCSCc1ccc(CN(C)C)o1 [Ranitidine (hydrochloride)] | -1.03
10 | CC(=O)N[C@@H](CS)C(=O)O [N-acetyl-L-Cysteine] | -2.2
11 | CCc1c2c(nc3ccc(OC(=O)N4CCC(N5CCCCC5)CC4)cc13)-c1cc3c(c(=O)n1C2)COC(=O)[C@]3(O)CC [Irinotecan (hydrochloride hydrate)] | 13.5
12 | CN(C)CC[C@@H](c1ccc(Cl)cc1)c1ccccn1 [Dexchlorpheniramine (maleate)] | 5.44
13 | NS(=O)(=O)c1cc2c(cc1Cl)NCNS2(=O)=O [Hydrochlorothiazide] | -7.7
14 | CCc1cc2c(cc1N1CCC(N3CCOCC3)CC1)C(C)(C)c1[nH]c3cc(C#N)ccc3c1C2=O | -3.24
15 | CC(=O)OCC(=O)[C@@]1(OC(C)=O)[C@@H](C)C[C@H]2[C@@H]3C[C@H](F)C4=CC(=O)C=C[C@]4(C)[C@@]3(F)[C@@H](O)C[C@@]21C [Diflorasone Diacetate] | 10.5
16 | C[C@@H]1C[C@H]2[C@@H]3CCC4=CC(=O)C=C[C@]4(C)[C@@]3(F)[C@@H](O)C[C@]2(C)[C@@]1(O)C(=O)CO [Dexamethasone] | -4.56
17 | OC[C@H]1O[C@@H](O[C@@H]2[C@@H](CO)OC(O)(CO)[C@H]2O)[C@H](O)[C@@H](O)[C@H]1O (mixture of isomers) [Lactulose] | 2.43
18 | C[C@@H](CN1CC(=O)NC(=O)C1)N1CC(=O)NC(=O)C1 [Dexrazoxane] | 5.16
19 | Nc1c(CC(=O)O)cccc1C(=O)c1ccc(Br)cc1 [Bromfenac (sodium salt)] | 22

Row | SMILES | difference in excitability
20 | N=C(N)NCCCC[C@@H]1NC(=O)CCSSC[C@@H](C(N)=O)NC(=O)[C@@H]2CCCN2C(=O)[C@H](Cc2c[nH]c3ccccc23)NC(=O)[C@H](CC(=O)O)NC(=O)CNC1=O [Eptifibatide] | 10.9
21 | CC(C)c1nc(CN(C)C(=O)N[C@H](C(=O)N[C@@H](Cc2ccccc2)C[C@H](O)[C@H](Cc2ccccc2)NC(=O)OCc2cncs2)C(C)C)cs1 [Ritonavir] | -4.63
22 | COc1ccc(Cl)cc1C(=O)NCCc1ccc(S(=O)(=O)NC(=O)NC2CCCCC2)cc1 [Glyburide (potassium salt)] | 9.95
23 | O=C(NC1CCN(CCCCC2(C(=O)NCC(F)(F)F)c3ccccc3-c3ccccc32)CC1)c1ccccc1-c1ccc(C(F)(F)F)cc1 [Lomitapide] | 17
24 | CC(C)NCC(O)c1cc(O)cc(O)c1 (stereo not drawn) [Metaproterenol (hemisulfate)] | 3.08
25 | Cc1c(-c2ccccc2)oc2c(C(=O)OCCN3CCCCC3)cccc2c1=O [Flavoxate (hydrochloride)] | 8.74
26 | Cc1cccc(CN2CCN(C(c3ccccc3)c3ccc(Cl)cc3)CC2)c1 (stereo not drawn) [Meclizine (hydrochloride)] | 6.31
27 | O=c1[nH]c(=O)n([C@H]2C[C@H](O)[C@@H](CO)O2)cc1F [Floxuridine] | 5.02
28 | CON(C)Cc1ccc(O)c2c1C[C@H]1C[C@H]3[C@H](N(C)C)C(=O)C(C(N)=O)=C(O)[C@@]3(O)C(=O)C1=C2O | -1.28
29 | CCN(CC)CC(=O)Nc1c(C)cccc1C [Lidocaine] | 4.55
30 | CC(C)OC(=O)CCC/C=C\C[C@@H]1[C@@H](/C=C/C(F)(F)COc2ccccc2)[C@H](O)C[C@@H]1O [Tafluprost] | 10.1
31 | Nc1nc(=O)n([C@@H]2CS[C@H](CO)O2)cc1F [Emtricitabine] | 1.12
32 | CCCCCCCCc1ccc(CCC(N)(CO)CO)cc1 [Fingolimod] | 5.87
33 | Cc1cn([C@H]2C=C[C@@H](CO)O2)c(=O)[nH]c1=O [Stavudine] | 7.17
34 | Oc1ccc(C2CNCCc3c2cc(O)c(O)c3Cl)cc1 (stereo not drawn) [Fenoldopam (mesylate)] | 9.9
35 | CC1CNc2c(cccc2S(=O)(=O)N[C@@H](CCCNC(=N)N)C(=O)N2CC[C@@H](C)C[C@@H]2C(=O)O)C1 (stereo partly drawn) [Argatroban] | 3.15
36 | CC(C)C(=O)Nc1ccc([N+](=O)[O-])c(C(F)(F)F)c1 [Flutamide] | 2.83
37 | NC(=O)N[C@@H](CCC(=O)O)C(=O)O [N-Carbamyl-L-Glutamic Acid] | 5.63
38 | CO/N=C(\C(=O)N[C@@H]1C(=O)N2C(C(=O)O)=C(COC(N)=O)CS[C@H]12)c1ccco1 [Cefuroxime (sodium salt)] | 21.1
